From ChEMBL document CHEMBL1961873, “Compounds: GSK PKIS; Assays: Nanosyn kinase panel” (2012) come the findings set out here.

The target of assay [1] is Tyrosine-protein kinase Fyn (Homo sapiens) (UniProt P06241). To be noted: at 1 µM.
For assay [2], the target named is Tyrosine-protein kinase HCK (Homo sapiens) (UniProt P08631). To be noted: at 0.1 µM.
Assay [3] shares this target. To be noted: at 1 µM.
Assay [4] has as its target Insulin-like growth factor 1 receptor (Homo sapiens) (UniProt P08069). To be noted: at 0.1 µM.
Assay [5] shares this target. To be noted: at 1 µM.
Assay [6] addresses Insulin receptor (Homo sapiens) (UniProt P06213). To be noted: at 0.1 µM.
Assay [7] has the same target. To be noted: at 1 µM.
Assay [8] has as its target Insulin receptor-related protein (Homo sapiens) (UniProt P14616). To be noted: at 0.1 µM.
The target is the same in assay [9]. The note with it: at 1 µM.
In assay [10] the target is T1, Tyrosine-protein kinase ITK/TSK (Homo sapiens) (UniProt Q08881).
T1 sequence (whole entry): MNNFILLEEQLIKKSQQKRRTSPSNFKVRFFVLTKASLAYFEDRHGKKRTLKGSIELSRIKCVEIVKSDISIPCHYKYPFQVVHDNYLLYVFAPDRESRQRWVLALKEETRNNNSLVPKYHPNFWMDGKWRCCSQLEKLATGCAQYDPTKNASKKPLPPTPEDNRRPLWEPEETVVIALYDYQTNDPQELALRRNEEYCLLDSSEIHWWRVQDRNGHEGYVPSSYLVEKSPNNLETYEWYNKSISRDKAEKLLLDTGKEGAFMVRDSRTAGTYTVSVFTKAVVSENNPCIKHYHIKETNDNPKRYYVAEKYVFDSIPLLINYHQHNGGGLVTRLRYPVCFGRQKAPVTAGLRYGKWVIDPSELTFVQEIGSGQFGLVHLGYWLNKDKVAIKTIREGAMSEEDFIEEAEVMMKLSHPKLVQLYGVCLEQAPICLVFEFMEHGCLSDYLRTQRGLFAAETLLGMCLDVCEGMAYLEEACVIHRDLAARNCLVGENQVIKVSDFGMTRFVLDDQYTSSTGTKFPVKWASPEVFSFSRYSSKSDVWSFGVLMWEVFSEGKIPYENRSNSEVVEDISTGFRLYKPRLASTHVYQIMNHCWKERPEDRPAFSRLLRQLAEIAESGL
To be noted: at 0.1 µM.

Assay [11] deals with T1, Tyrosine-protein kinase ITK/TSK (Homo sapiens). To be noted: at 1 µM.
The target in assay [12] is Tyrosine-protein kinase JAK1 (Homo sapiens) (UniProt P23458). To be noted: at 0.1 µM.
Assay [13] has the same target. The note with it: at 1 µM.
Assay [14] deals with Tyrosine-protein kinase JAK2 (Homo sapiens) (UniProt O60674). To be noted: at 0.1 µM.
For assay [15] the target is unchanged. To be noted: at 1 µM.
Assay [16] addresses T2, Tyrosine-protein kinase JAK3 (Homo sapiens) (UniProt P52333).
T2 sequence (whole entry): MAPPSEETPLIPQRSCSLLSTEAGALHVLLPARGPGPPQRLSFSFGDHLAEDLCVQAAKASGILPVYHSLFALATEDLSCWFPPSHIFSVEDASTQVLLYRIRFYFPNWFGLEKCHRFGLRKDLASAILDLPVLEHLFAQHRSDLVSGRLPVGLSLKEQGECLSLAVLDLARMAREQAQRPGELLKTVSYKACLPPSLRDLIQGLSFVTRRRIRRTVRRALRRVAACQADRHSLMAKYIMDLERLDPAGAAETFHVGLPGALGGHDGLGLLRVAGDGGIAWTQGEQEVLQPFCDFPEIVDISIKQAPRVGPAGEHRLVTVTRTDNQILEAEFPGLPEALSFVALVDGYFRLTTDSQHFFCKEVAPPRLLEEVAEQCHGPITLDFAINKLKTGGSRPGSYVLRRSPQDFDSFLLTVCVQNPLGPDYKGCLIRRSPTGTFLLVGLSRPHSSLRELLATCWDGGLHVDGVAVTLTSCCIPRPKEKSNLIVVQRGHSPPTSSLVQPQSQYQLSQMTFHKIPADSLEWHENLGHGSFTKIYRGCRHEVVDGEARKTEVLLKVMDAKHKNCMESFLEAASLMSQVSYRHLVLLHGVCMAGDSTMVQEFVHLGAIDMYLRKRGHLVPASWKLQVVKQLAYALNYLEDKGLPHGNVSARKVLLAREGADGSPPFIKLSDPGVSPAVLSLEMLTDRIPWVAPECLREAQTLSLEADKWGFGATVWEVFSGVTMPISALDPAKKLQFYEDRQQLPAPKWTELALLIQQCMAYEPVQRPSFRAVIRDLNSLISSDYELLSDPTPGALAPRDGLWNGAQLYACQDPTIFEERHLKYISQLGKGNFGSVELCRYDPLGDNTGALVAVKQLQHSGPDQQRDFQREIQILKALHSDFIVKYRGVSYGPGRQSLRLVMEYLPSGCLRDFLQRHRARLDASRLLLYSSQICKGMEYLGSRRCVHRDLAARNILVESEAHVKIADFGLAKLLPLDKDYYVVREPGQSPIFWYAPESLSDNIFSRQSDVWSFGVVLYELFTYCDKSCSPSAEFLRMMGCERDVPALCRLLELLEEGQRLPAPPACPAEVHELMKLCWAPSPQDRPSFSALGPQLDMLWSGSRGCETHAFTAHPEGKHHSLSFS
The note with it: at 0.1 µM.

Assay [17] concerns the target T2, Tyrosine-protein kinase JAK3 (Homo sapiens). The note with it: at 1 µM.
Assay [18] deals with Vascular endothelial growth factor receptor 2 (Homo sapiens) (UniProt P35968). The note with it: at 0.1 µM.
For assay [19] the target is unchanged. To be noted: at 1 µM.
The target of assay [20] is Mast/stem cell growth factor receptor Kit (Homo sapiens) (UniProt P10721). To be noted: at 0.1 µM.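 Further: values are mean inhibition of KIT, from the GSK PKIS dataset.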

One may read the inhibition as the drop in the measured response relative to a control, in per cent.

Insulin-like growth factor 1 receptor (Homo sapiens), sequence (P08069 31-736 limits assumed): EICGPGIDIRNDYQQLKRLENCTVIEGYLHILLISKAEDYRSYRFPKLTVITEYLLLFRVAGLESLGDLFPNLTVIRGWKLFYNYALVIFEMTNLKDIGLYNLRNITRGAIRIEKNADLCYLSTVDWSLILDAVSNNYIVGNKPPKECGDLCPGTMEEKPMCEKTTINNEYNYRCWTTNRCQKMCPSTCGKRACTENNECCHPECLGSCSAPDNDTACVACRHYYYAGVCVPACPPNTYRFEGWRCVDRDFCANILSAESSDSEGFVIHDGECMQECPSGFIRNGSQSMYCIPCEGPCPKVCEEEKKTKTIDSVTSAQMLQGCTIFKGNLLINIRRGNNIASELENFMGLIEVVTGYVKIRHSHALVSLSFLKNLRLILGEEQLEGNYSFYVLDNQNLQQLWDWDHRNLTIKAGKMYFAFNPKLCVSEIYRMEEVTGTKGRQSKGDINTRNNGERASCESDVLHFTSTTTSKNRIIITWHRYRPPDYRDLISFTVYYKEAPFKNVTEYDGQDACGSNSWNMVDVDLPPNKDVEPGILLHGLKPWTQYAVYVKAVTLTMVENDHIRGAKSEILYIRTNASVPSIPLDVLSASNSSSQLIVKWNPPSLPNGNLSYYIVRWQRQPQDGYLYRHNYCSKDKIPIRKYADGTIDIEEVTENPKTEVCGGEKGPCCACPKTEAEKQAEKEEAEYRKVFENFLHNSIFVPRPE
Insulin-like growth factor 1 receptor (Homo sapiens), sequence (P08069 741-1367 limits assumed): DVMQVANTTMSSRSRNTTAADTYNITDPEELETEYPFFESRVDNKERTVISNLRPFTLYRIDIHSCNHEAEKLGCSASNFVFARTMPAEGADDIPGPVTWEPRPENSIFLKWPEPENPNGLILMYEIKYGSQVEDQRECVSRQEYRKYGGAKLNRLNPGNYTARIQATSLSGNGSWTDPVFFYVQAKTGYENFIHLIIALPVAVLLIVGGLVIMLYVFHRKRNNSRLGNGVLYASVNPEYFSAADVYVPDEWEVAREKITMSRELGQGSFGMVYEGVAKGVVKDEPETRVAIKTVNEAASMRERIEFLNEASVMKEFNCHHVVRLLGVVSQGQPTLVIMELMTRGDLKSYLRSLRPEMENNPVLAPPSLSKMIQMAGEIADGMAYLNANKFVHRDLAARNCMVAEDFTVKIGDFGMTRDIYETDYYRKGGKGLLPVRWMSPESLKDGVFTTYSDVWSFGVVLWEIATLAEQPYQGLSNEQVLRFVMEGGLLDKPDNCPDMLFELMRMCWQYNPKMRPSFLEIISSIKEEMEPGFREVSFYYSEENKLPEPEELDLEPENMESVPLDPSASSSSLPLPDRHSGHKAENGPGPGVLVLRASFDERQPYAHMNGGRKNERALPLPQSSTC
Tyrosine-protein kinase HCK (Homo sapiens), sequence (P08631 2-526 limits assumed): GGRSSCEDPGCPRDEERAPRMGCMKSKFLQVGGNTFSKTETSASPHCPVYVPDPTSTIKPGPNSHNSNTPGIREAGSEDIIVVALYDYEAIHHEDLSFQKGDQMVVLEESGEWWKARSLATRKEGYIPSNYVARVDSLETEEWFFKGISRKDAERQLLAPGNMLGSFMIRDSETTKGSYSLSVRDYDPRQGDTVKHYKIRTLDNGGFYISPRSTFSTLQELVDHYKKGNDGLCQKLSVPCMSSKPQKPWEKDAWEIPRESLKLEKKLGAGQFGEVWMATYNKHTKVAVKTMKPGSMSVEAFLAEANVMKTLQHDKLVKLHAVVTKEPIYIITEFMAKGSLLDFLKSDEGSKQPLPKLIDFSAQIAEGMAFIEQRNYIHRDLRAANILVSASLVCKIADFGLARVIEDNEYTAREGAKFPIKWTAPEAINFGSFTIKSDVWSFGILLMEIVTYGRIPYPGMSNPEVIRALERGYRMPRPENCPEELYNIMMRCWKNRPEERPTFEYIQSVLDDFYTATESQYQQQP
Tyrosine-protein kinase JAK2 (Homo sapiens), sequence (O60674 whole entry): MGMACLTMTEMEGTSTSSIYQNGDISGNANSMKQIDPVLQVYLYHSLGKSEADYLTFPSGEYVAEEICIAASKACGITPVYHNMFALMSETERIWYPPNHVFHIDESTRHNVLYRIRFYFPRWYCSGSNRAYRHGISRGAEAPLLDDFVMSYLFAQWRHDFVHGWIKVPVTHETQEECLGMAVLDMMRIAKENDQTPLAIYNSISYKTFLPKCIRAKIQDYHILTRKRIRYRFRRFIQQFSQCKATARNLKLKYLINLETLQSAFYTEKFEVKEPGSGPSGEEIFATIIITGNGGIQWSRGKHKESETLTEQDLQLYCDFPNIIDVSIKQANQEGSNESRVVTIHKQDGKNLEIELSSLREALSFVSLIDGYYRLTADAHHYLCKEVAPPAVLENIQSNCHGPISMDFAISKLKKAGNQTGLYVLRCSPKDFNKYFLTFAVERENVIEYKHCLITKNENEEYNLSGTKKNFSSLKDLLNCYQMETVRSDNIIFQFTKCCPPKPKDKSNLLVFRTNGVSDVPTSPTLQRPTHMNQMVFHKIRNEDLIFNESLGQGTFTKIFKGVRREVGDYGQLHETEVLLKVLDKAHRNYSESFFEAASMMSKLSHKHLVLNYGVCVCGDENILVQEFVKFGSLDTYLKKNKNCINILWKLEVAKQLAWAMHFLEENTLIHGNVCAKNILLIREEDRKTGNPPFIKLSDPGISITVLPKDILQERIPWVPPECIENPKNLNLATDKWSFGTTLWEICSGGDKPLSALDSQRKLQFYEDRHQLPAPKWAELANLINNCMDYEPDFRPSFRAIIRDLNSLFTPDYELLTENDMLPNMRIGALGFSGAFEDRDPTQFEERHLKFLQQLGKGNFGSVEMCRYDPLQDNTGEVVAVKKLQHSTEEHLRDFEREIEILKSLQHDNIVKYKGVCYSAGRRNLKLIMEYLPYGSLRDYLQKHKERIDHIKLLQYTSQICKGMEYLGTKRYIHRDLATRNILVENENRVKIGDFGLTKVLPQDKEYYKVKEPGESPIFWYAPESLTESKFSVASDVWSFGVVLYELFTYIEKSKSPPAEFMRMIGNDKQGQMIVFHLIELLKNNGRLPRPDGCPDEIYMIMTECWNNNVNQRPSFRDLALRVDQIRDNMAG
Tyrosine-protein kinase JAK1 (Homo sapiens), sequence (P23458 whole entry): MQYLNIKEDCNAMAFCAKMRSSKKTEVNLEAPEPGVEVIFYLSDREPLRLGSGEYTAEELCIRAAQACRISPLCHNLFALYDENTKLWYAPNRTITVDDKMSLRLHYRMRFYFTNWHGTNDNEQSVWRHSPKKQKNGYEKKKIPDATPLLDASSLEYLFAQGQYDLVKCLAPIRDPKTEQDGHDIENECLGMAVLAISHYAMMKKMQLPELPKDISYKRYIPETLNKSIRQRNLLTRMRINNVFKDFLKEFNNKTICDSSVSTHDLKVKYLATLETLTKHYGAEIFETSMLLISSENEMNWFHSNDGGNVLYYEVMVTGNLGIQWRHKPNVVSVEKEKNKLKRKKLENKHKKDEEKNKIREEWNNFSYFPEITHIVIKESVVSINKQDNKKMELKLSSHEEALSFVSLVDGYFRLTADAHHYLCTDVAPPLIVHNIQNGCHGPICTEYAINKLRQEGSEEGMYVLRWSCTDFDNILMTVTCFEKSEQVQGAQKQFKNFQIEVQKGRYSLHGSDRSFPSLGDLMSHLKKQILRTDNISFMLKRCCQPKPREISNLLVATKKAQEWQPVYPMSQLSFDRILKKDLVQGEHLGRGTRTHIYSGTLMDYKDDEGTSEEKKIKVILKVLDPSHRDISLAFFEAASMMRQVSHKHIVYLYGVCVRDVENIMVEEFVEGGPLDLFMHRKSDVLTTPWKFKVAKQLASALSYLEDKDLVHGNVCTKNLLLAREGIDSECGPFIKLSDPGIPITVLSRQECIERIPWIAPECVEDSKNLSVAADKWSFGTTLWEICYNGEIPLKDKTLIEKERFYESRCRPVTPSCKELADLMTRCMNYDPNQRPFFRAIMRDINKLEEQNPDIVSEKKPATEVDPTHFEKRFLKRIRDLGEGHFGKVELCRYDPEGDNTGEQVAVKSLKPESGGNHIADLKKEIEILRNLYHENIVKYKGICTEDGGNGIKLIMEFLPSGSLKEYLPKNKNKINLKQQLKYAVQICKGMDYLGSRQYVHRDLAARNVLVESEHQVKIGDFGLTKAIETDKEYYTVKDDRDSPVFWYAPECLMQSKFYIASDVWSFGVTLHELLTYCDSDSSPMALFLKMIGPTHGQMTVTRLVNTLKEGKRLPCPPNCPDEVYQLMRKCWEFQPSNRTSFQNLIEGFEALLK
Tyrosine-protein kinase Fyn (Homo sapiens), sequence (P06241 2-537 limits assumed): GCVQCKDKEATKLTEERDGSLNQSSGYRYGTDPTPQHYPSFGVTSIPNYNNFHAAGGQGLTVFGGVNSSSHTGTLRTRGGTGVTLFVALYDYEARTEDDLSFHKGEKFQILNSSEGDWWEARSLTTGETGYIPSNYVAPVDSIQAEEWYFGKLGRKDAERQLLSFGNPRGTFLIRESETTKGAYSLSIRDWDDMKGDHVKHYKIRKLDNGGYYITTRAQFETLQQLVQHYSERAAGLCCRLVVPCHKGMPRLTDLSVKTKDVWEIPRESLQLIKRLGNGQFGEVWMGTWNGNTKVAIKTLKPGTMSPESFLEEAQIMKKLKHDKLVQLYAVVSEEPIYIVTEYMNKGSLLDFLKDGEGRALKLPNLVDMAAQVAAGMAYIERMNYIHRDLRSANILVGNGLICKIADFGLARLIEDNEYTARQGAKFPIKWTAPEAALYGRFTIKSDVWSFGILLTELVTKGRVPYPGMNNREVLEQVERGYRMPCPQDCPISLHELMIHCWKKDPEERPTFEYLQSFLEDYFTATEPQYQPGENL

With `Nc1nc(-c2ccc(F)cc2)c(-c2ccc3ncccc3n2)s1`, the inhibition in assay [1] was found to be 12.4%; in [2], 5.89%; in assay [3], 17.5%; in assay [4] it was 4.9%; in [5], 24.4%; in [6], 6.61%. In addition, the inhibition in [7] was 43.3%; in assay [8] it was 2.47%; in assay [9], 1.87%; in assay [10], 2.58%; in assay [11], 2.71%; in assay [12] it was 2.95%. Further, the inhibition is 6.76% in assay [13]; 2.05% in assay [14]; 4.07% in assay [15]; -0.98% in [16]; 1.8% in assay [17]; 33.2% in assay [18]. The inhibition in assay [19] is 71.1%; in assay [20] it was 3.28%.

For `CS(=O)(=O)CCNCc1ccc(-c2ccc3ncnc(Nc4ccc(OCc5ccccc5)c(C(F)(F)F)c4)c3c2)o1`, the inhibition in assay [1] is 4.69%; in assay [2], 4.59%; in [3] it was 5.75%; in [4], -0.48%; in assay [5], -0.18%; in [6], 0.37%. For the same compound, the inhibition in assay [7] was determined as 2.62%; in [8], 2.84%; in assay [9], 2.56%; in assay [10] it was 0.4%; in assay [11] it was 2.16%; in [12] it was 2.98%. Further, the inhibition in assay [13] is 3.56%; in assay [14] it was 1.86%; in assay [15] it was -0.24%; in [16], -4.36%; in assay [17], -1.51%; in assay [18] it was 4.72%. Further, the inhibition in [19] was 5.31%; in [20] it was 6.66%.

In the case of `COc1ccc(-c2nn3ncccc3c2-c2ccnc(Nc3ccc4c(c3)OCCO4)n2)cc1`, the inhibition in assay [1] was 36.6%; in [2], 13.4%; in assay [3], 46%; in assay [4] it was -3.1%; in assay [5] it was 7.28%; in assay [6], 1.21%. In addition, the inhibition in assay [7] was 24.1%; in assay [8] it was 0.02%; in assay [9], 3.24%; in assay [10], -1.45%; in assay [11] it was 0.71%; in assay [12], 1.48%. In addition, the inhibition in assay [13] was 1.48%; in assay [14], -0.19%; in [15] it was -0.78%; in assay [16], -1.66%; in assay [17] it was -0.04%; in assay [18] it was 11.3%. Further, the inhibition worked out at 64% in [19] and 40.5% in assay [20].

Consider `CNC(=O)c1cccc(C#Cc2cncnc2Nc2ccc(OCc3cccc(F)c3)c(Cl)c2)c1`, for which the inhibition in [1] is 5.06%; in assay [2], 2.16%; in assay [3], 2.54%; in assay [4] it was -0.34%; in [5], -0.55%; in assay [6] it was -2.02%. Moreover, the inhibition was -0.61% in [7]; 0.75% in [8]; 0.96% in assay [9]; -0.18% in [10]; -0.18% in assay [11]; -1.06% in assay [12]. Moreover, the inhibition in assay [13] is 7.9%; in assay [14] it was 0.28%; in [15], 1.34%; in assay [16], -1.04%; in assay [17] it was 1.79%; in [18] it was 1.34%. Besides, the inhibition in assay [19] was determined as 3.79%; in assay [20], 2.56%.

Regarding `CCCN(CCS(C)(=O)=O)Cc1ccc(-c2ccc3ncnc(Nc4ccc(OCc5cccc(F)c5)c(Cl)c4)c3c2)o1`, the inhibition in [1] stood at 2.14%; in assay [2] it was 4.4%; in assay [3], 8.65%; in [4] it was 0.58%; in [5] it was 1.93%; in [6] it was 5.38%. For the same compound, the inhibition is 5.24% in assay [7]; 0.9% in [8]; 1.54% in [9]; 0.49% in assay [10]; 1.15% in assay [11]; -0.11% in assay [12]. The inhibition in assay [13] was 4.59%; in [14], 0.69%; in assay [15], 3.22%; in [16] it was 0.2%; in [17], 2.79%; in assay [18], 4.89%. Further, the inhibition in assay [19] was determined as 8.91%; in [20], 2.87%.

Take `CCNC(=O)O[C@H]1CN[C@H](C#Cc2cc3ncnc(Nc4ccc(OCc5cccc(F)c5)c(Cl)c4)c3s2)C1`: the inhibition in [1] turned out to be 1.8%; in [2], 5.66%; in assay [3], 5.6%; in assay [4], 3.27%; in [5], 2.91%; in assay [6], 0.78%. For the same compound, the inhibition stood at 6.61% in [7]; 0.8% in assay [8]; 1.47% in assay [9]; 1.32% in [10]; 1.96% in assay [11]; 7.02% in assay [12]. For the same compound, the inhibition in [13] is -0.58%; in assay [14], 3.47%; in assay [15] it was 2.64%; in assay [16] it was -1.24%; in assay [17], 1.79%; in assay [18], 6.2%. In addition, the inhibition was 4.4% in [19] and 4.29% in [20].
